In all, about 220,000 compounds went through this assay and about 800 (0.36%) were called active. This is one part of a sample in which actives are shown more often than they occur. Unmarked numbers belong to inactive results. Rule as the data show it: active = activation above about 33% (passing the limit was not always enough); inactive = the rest.

This test deals with Neuropeptide Y receptor type 1 (Homo sapiens) (UniProt P25929). In words: activation enhancers of human NPY-Y1 – cell-based, primary screen (AID 1304).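 Also: cells stimulated with NPY at EC10 then isoproterenol at EC100; 0% = low agonist plus stimulus and 100% = saturating agonist plus stimulus.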 As to conditions: NPY-Y1 expressing cells, potentiator/agonist activation; at 3.6 µM; active compounds read high.
Neuropeptide Y receptor type 1 (Homo sapiens), sequence (P25929 whole entry, looked up): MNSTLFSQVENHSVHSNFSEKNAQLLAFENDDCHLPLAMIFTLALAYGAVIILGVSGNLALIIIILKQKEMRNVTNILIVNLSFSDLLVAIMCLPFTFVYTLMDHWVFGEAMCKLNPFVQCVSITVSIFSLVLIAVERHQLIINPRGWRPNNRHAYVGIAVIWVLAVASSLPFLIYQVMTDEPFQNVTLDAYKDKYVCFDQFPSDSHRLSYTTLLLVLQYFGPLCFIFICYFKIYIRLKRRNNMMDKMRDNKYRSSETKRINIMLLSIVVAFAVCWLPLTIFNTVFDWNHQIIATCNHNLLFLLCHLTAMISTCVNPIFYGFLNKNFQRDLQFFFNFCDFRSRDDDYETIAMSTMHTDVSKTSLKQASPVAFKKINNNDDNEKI
As for `COC(=O)c1ccc(NC(=O)Nc2ccc(C)cc2)cc1`, the activation is 101% (active).

As for `O=C(NCCc1csc(-c2ccccc2)n1)c1ccccc1F`, the activation is -10.8%.

As to `CC(=O)N1CC[n+]2c(-c3ccc([N+](=O)[O-])cc3)csc21`, the activation was 13.5%.

For `O=C(c1cc(-c2ccc(O)cc2)on1)N1CCCc2ccccc21`, the activation is -13.9%.

Consider `CCC(=O)N1c2ccccc2NC2=C(C(=O)CCC2)C1c1ccco1` (stereo not drawn), for which the activation was 19.7%.

Regarding `CC(CCc1ccccc1)NCC(O)c1cccc([N+](=O)[O-])c1` (stereo not drawn), the activation is 107% (active).

Turning to `Cc1ccc(-c2ccc(/C=C(\C#N)C(N)=S)o2)c([N+](=O)[O-])c1`, the activation was 8.63%.

Regarding `Cc1nnsc1C(=O)N/N=C/c1ccccc1Cl`, the activation is -6.23%.

With `CCOc1ccc(NC(=O)CCC(=O)N/N=C/c2ccc([N+](=O)[O-])s2)cc1`, the activation was 19.1%.

As to `Fc1ccc(-c2csc(-c3ccc(C4SCCS4)cc3)n2)cc1F`, the activation is -5.29%.

Take `Nc1c(-c2cccc(Cl)c2)cnn1-c1cccc([N+](=O)[O-])c1`: the activation is 43.2%.

Turning to `CCc1cc(-c2n[nH]c(=S)n2CC(C)C)cs1`, the activation is -23.7%.

`COc1cccc2cc(S(=O)(=O)c3ccc(C)cc3)/c(=N/NS(=O)(=O)c3ccc(C)cc3)oc12`: the activation is 2.71%.

Take `Cc1nnc(SC(C(=O)c2ccccc2)c2ccccc2)[nH]c1=O` (stereo not drawn): the activation is -19.4%.

For `Cc1cc(C)c(NC(=O)c2oc3ccccc3c2COc2ccccc2)c(C)c1`, the activation was -49.2%.

On to `CC(=O)c1ccc(-c2nnc(CCC(=O)N(C)Cc3cnc4ccccn34)o2)s1`, for which the activation is 10.1%.

Take `Cc1cccc(C)c1Nc1c(-c2ccccc2O)nc2ncccn12`: the activation was 80.8% (active).

On to `Cc1ccccc1Nc1c(-c2ccccc2)nc2ncccn12`, for which the activation was 46.3%.

As to `Cc1ccc(N(CC(=O)Nc2cccc(N(C)S(C)(=O)=O)c2)S(C)(=O)=O)cc1`, the activation is 25.3%.

As for `COc1cccc(CNC(=O)CCC2CCCN(Cc3ccc(OC(F)F)cc3)C2)c1` (stereo not drawn), the activation is 4.57%.

Consider `COCCCNC(=O)c1ccc(CNS(=O)(=O)c2ccc(NC(C)=O)cc2)cc1`, for which the activation was 36.8% (active).

For `COc1cccc2sc(N(CCCN(C)C)C(=O)C(c3ccccc3)c3ccccc3)nc12`, the activation was 103% (active).

For the compound `CC(=O)c1ccc(NC(=O)Nc2ccc([N+](=O)[O-])cc2C)cc1`, the activation is -8.87%.

For `CC(=O)c1ccc(NC(=O)C2CC(=O)Nc3nc4ccccc4n32)cc1` (stereo not drawn), the activation was 46.6% (active).

Take `CC(=O)NC(=S)NNC(=O)c1ccc(Br)cc1`: the activation is -6.38%.

Consider `O=C(CCn1ccc([N+](=O)[O-])n1)Nc1nccs1`, for which the activation is 7.17%.

Regarding `CCOC(=O)/C(N=Nc1cc(C(=O)O)cc(C(=O)O)c1)=C(\O)CCl`, the activation is -8%.

For `CN(C)CCCN(C(=O)COc1ccccc1)c1nc2c(Cl)cccc2s1`, the activation is -13.9%.

Consider `COc1ccc2[nH]c3ccc(OC)cc3c2c1`, for which the activation is 64.7% (active).

Turning to `O=[N+]([O-])c1ccc(N2CCN(CC(O)COc3ccccc3)CC2)cc1` (stereo not drawn), the activation is 20.4%.

For `CCS(=O)(=O)N1CCN(C(=O)c2cccs2)CC1`, the activation was 3.05%.

Take `Cc1ccc(OCC(O)CN2CCN(CC(O)COc3ccc(C)cc3Cl)CC2)c(Cl)c1` (stereo not drawn): the activation is 6.61%.

Regarding `CCOC(=O)C1(S(=O)(=O)c2ccccc2)CCN(Cc2ccccc2)CC1`, the activation is 3.32%.

For the compound `O=C(NCCCNc1ccc([N+](=O)[O-])cc1Cl)c1ccccc1F`, the activation is -0.79%.

`O=[N+]([O-])c1cc(Cl)cc(/C=N/NC(=S)Nc2cc(S(=O)(=O)N3CCOCC3)ccc2Cl)c1O`: the activation is 77.5% (active).

For `Cc1cc([N+](=O)[O-])c(NC2CCCCC2)c([N+](=O)[O-])c1`, the activation is -19.9%.

In the case of `CCCOCC(O)CC(CC)C(=O)NNC(=S)Nc1ccccc1` (stereo not drawn), the activation was -8.03%.

Consider `COc1ccc(C(=O)Nc2ccc(-n3nncc3C(C)(C)C)cc2)cc1`, for which the activation is 1.57%.

Regarding `OC(COCc1ccco1)CN1CCN(c2ccccc2)CC1` (stereo not drawn), the activation is 9.46%.

As for `Cc1cccc(C)c1OCC(O)CN1CCCCC1` (stereo not drawn), the activation was 1.8%.

On to `COc1cc(C(=O)Nc2cc(C(F)(F)F)ccc2N2CCOCC2)ccc1O`, for which the activation is -20.3%.

Take `C[C@@H]1NC(=O)c2cc([N+](=O)[O-])cc(F)c2NCCC[C@@H](C(N)=O)NC(=O)[C@H](CC(N)=O)NC1=O`: the activation is 3.2%.

In the case of `O=C(Nc1nnc(Cc2ccc(Cl)cc2)s1)c1ccncc1`, the activation was -10.8%.

Consider `COCCCNC(=S)N1CCCC(c2nc3cc(C)c(C)cc3[nH]2)C1` (stereo not drawn), for which the activation is 8.07%.

Take `N#Cc1ccc(C(=O)Nc2nc(-c3cccs3)c(C(=O)C(F)(F)F)s2)cc1`: the activation was 45.4% (active).

For the compound `O=C(O)C1CCN(c2ccc([N+](=O)[O-])cc2[N+](=O)[O-])CC1`, the activation is -10.1%.

In the case of `COC(=O)c1sccc1NC(=S)Nc1ccc(C)cc1`, the activation is -0.64%.

Turning to `CCOC(=O)c1c(C)nc2c(c1C)c(=O)oc1ccccc12`, the activation is -22%.

As to `COC(=O)c1c(C(=O)OC)c2n(c1C)CCS2`, the activation is -0.93%.

Regarding `Oc1ccc(/C=N/Nc2ccc(C(F)(F)F)cn2)cc1O`, the activation was 54.9% (active).

For `Cc1ccc(OCC(=O)c2cc(C)n(Cc3ccco3)c2C)c([N+](=O)[O-])n1`, the activation is 1.91%.

For the compound `Cc1noc(COc2ccccc2OCC(O)CNC(C)(C)C)n1` (stereo not drawn), the activation was 111% (active).

`COc1ccc(C(=O)C2CCCN(Cc3ccc4nonc4c3)C2)c(C)c1` (stereo not drawn): the activation was -11.8%.

On to `CCOC(=O)CN(C(=O)COc1nc(-c2ccccc2)cc(C)c1C#N)c1ccc(F)cc1`, for which the activation was -29.2%.

Regarding `Cc1cc(Cl)ccc1NC(=S)NCCCN1CCCC1=O`, the activation is 3.39%.

Take `O=C(NC1CCN(Cc2ccccc2)CC1)c1ccc(Oc2cc(Cl)cc(Cl)c2)o1`: the activation was 2.83%.

Regarding `Cc1nn2c(NCCN(C)C)c3c(nc2c1-c1ccccc1)CCC3`, the activation is 22.6%.

For the compound `CCOc1ncccc1C(=O)N(C)CC(=O)Nc1ccc(F)cc1`, the activation was -13.4%.

`OCC1(CCc2ccccc2)CCN(Cc2ccc3nsnc3c2)CC1`: the activation is -0.79%.

Turning to `Cc1cc(C)nc(NC(=O)Nc2ccccc2C(F)(F)F)n1`, the activation was -11.5%.

As for `CCCCCCCCCCCCN1C(=O)CSC1c1cccnc1` (stereo not drawn), the activation is 5.01%.

With `O=C(Nc1ccccc1)C1CC(=O)n2c(nc3ccccc32)N1` (stereo not drawn), the activation is 16.2%.

Consider `Cc1ccc(C)c(Cn2cnc3c(oc4ccccc43)c2=O)c1`, for which the activation was -12.5%.

Regarding `Cc1cc(/C=C2/SC(=O)N(CC(=O)N3CCCC3)C2=O)ccc1N1CCOCC1`, the activation is 15.8%.

Regarding `Cc1ccc(NC(=O)CC(=O)Nc2ccc(C)cc2)cc1`, the activation is -0.47%.

Regarding `CO/N=C/c1cn(-c2ccc(Cl)cc2)nn1`, the activation is -2.97%.

In the case of `OC(COc1cccc2ccccc12)CN1CCN(c2ccccn2)CC1` (stereo not drawn), the activation was 50.8% (active).

As for `Cc1ccc(NC(=O)/C(=C/c2ccc([N+](=O)[O-])cc2)NC(=O)c2ccccc2)cc1`, the activation is 30.3%.

With `CCOC(=O)c1cnc2ccc(F)cc2c1Nc1ccc2c(c1)OCCO2`, the activation was -7.89%.

With `C#CCOCCOCCOCCNc1nc(N2CCN(C(=O)[C@H](Cc3ccc(O)cc3)n3cc(C(N)CC(C)C)nn3)CC2)nc(N2CCN(C(=O)[C@H](CCC(=O)O)n3cc(C(N)[C@H](C)CC)nn3)CC2)n1` (stereo partly drawn), the activation was -15%.

Take `C/C(=N\NC(=O)NC1CCCCC1)c1ccc(OC(F)F)cc1OC(F)F`: the activation is -17%.

In the case of `CC1=NNC(=O)C1CCC(=O)N/N=C\c1cccc(Cl)c1` (stereo not drawn), the activation is 4.52%.

For the compound `CCc1ccc2nc(Nc3ncc(C(C)=O)c(C)n3)nc(C)c2c1`, the activation was 9.28%.

`CCOc1ccc2c(=O)c(-c3ccc4c(c3)OCCCO4)c(C)oc2c1`: the activation is 2.42%.

With `CCCCNC(=O)Nc1c(C)cc(SC#N)cc1C`, the activation is -6.72%.

Turning to `O=C(NCCCN1CCN(Cc2ccccc2)CC1)C1CCN(S(=O)(=O)N2CCCC2)CC1`, the activation is -28.8%.

Consider `COCCCNC(NC(=O)c1ccc(OC)cc1)C(Cl)(Cl)Cl` (stereo not drawn), for which the activation is 15.6%.

As for `CCOc1ccc(C(=O)NC(=S)Nc2ccc(NC(=O)C(C)C)cc2)cc1[N+](=O)[O-]`, the activation was -12.8%.

`CCCCNC(=O)C1CCC(CNS(=O)(=O)c2ccc(NC(C)=O)cc2)CC1` (stereo not drawn): the activation is -15.8%.

As to `COc1ccc(C(=O)OCC(=O)NC(=O)CCSc2ccccc2)cc1`, the activation is -33.3%.

For the compound `Cc1cccc(OCC(O)CN2CCN(CCN3C(=O)c4cccc5cccc(c45)C3=O)CC2)c1C` (stereo not drawn), the activation is 38.1% (active).

Consider `COCCn1nnnc1C(c1ccccc1Cl)N1CCN(c2ccccc2OC)CC1` (stereo not drawn), for which the activation was 89.3% (active).

On to `CCOC(=O)C1CCN(C(=O)Nc2ccc(C)c(Cl)c2)CC1`, for which the activation was 2.62%.

For the compound `Cc1ccc(C(=O)N2CCN(C(=O)N3CCOCC3)CC2)cc1`, the activation was -5.88%.

On to `CCN(CC)CCNC(=O)C1c2ccccc2C(=O)N(C)C1c1cn(C)c2ccccc12` (stereo not drawn), for which the activation is 10.4%.

Turning to `CCOc1ccc(/C=N/OCC(=O)NCc2cccs2)cc1`, the activation was -0.95%.

`COc1ccc(CCn2ccc(O)c(Cc3ccc(Cl)cc3Cl)c2=O)cc1OC`: the activation is -7.77%.

Turning to `O=C(c1cc(COc2c(F)cccc2F)on1)N1CCSCC1`, the activation is 3.08%.

Regarding `O=C(c1cccc(S(=O)(=O)Nc2ccccc2Cl)c1)N1CCN(C(=O)c2ccco2)CC1`, the activation was 0.65%.

Take `CCOC(=O)c1ccc(NC(=O)C2CC(=O)Nc3nc4ccccc4n32)cc1` (stereo not drawn): the activation was 2.63%.

`CC(=O)NCC(O)c1ccc([N+](=O)[O-])cc1` (stereo not drawn): the activation is -3.81%.

Consider `O=C(Cc1cccc2ccccc12)NNC(=O)Nc1ccc(Cl)cc1`, for which the activation was 5.16%.

With `CCn1c2ccccc2c2cc(NC(=O)Nc3ccc([N+](=O)[O-])cc3C)ccc21`, the activation is 45.6% (active).

(Values after PubChem BioAssay AID1304 (The Scripps Research Institute Molecular Screening Center, 2008).)
